Test results published in PubChem BioAssay AID372 (MTDP, 2006).
Hit rate of the full screen: of about 100,000 compounds, about 770 (0.77%) were called active. The list comes from a sample in which actives are over-represented; it also holds similar structures and randomly drawn compounds. Unmarked numbers belong to inactive results. No stated cut-off is given here; in the data, active means inhibition above about 50%; inactive means the rest.

What follows are molecules tested against Gag-Pol polyprotein (Human immunodeficiency virus type 1 group M subtype B (isolate HXB2)) (UniProt P04585) (assay: RNase H inhibition, HIV 1 Gag Pol polyprotein, FRET biochemical assay, screening (AID 372)). Conditions: HIV-1 RT RNase H, FRET RNA/DNA substrate fluorescence; at 10 µM; hits give high values.
Work on `COc1ccc2ccccc2c1C=Nc1ccc(C)cc1O` yielded an inhibition of 27%.
For `Cc1cc([N+](=O)[O-])ccc1-c1ccc(/C=C2\C(=O)NC(=O)N(Cc3ccccc3)C2=O)o1`, the inhibition was 60% (active).
Molecule `CC(=O)c1cccc(NC(=O)c2ccc(OC3CSC3)cc2)c1` has an inhibition of 8%.
In the case of `COc1ccc(OC)c(NC(=O)c2cnccn2)c1`, the inhibition is reported as 6%.
For `CC(=O)Nc1ccc(N2C(=O)c3cccc4c(C(=O)c5ccccc5)ccc(c34)C2=O)cc1`, the inhibition was 20%.
In the case of `COc1ccc(CNC(=O)C(=O)Nc2ccccc2F)cc1`, the inhibition is reported as 15%.
For `O=C(NN1CCOCC1)c1ccc(Br)cc1`, the inhibition was 2%.
`OCc1ccc(-c2cccc(Cl)c2)o1` gave an inhibition of 28%.
`Cc1ccc(OCCOCCN2CCC(C)CC2)cc1` was tested, and the inhibition was 15%.
`CC1=C(C#N)C(=O)NC(=O)/C1=C\c1ccc(-c2cccc(Cl)c2)o1` was tested, and the inhibition was 33%.
In the case of `NNC(=O)CN1C(c2ccccc2)=Nc2ccc(Br)cc2C1c1ccccc1` (configuration not stated), the inhibition is reported as 15%.
In the case of `CC(=O)N(C1=C(Cl)C(=O)c2ccccc2C1=O)c1ccc(Br)cc1`, the inhibition is reported as 69% (active).
For `CCOc1ccc(/C=C2\SC(=S)N(CCC(=O)Nc3cccnc3)C2=O)cc1`, the inhibition was 22%.
In the case of `Nc1cccc(-c2nnc(-c3ccccc3)o2)c1`, the inhibition is reported as 3%.
For `CCOc1ccc(N(CC(=O)Nc2ccc(C)c(C)c2)S(C)(=O)=O)cc1`, the inhibition was 4%.
`Cc1ccc(C2=CC(=O)N(c3cccc(C(F)(F)F)c3)C2=O)cc1` showed an inhibition of 10%.
Work on `COc1ccc(-c2csc(/C(C#N)=C/Nc3ccc(S(=O)(=O)Nc4nccs4)cc3)n2)cc1` yielded an inhibition of 6%.
For `CSc1nc(-c2ccccc2)c(C#N)c(=O)n1C`, the inhibition was 15%.
`CCOc1ccc(N2C(=O)CSC2=S)cc1` was tested, and the inhibition was 0%.
In the case of `Nc1ccc[n+](CC(=O)c2ccccc2)c1`, the inhibition is reported as 2%.
`O=C1NC(=S)S/C1=C\c1cccc(OS(=O)(=O)c2ccc([N+](=O)[O-])cc2)c1` was tested, and the inhibition was 57% (active).
`Clc1ccc(Nc2nc(Nc3ccc(Cl)cc3)nc(N3CCOCC3)n2)cc1` gave an inhibition of 11%.
`COc1cccc(NC(=O)Nc2nnc(-c3ccccc3F)s2)c1` was tested, and the inhibition was 53% (active).
Work on `CCOC(=O)C1=C(c2ccccc2)S/C(=C2/C(=S)C(C)(C)N(C(C)=O)c3ccc(OC)cc32)S1` yielded an inhibition of 22%.
With `Cc1nn(S(=O)(=O)c2ccc([N+](=O)[O-])cc2)c(C)c1Sc1ccc([N+](=O)[O-])cc1` the inhibition was 18%.
With `Cc1cc(C)n(-c2ccc(N3CCOCC3)nn2)n1` the inhibition was 11%.
For `O=C(NCCO)C(=O)Nc1ccccc1`, the inhibition was 0%.
